The text below walks through data of PubChem BioAssay.

The nature of test [1]: E. coli DRC41 culture turbidity changes, primary screen, E. coli filamentation inducer project, strain DRC41, OD650, 48 h (AID 1152).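 Also: E. coli MC1000 strain DRC41 lacking acrAB efflux pump and sulA.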 Conditions: E. coli DRC41 (acrAB sulA), higher = more signal, called active from +8 up or from −8 down.
A short description of test [2]: small-molecule binders of probe aLefty1, primary screen, biochemical, small-molecule microarray, 635/667 nm fluorescence (AID 1153).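 Also: score merges spot fluorescence with signal-to-noise ratio from the scanned slide images.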 Conditions: higher = more signal.
The nature of test [3]: PSAC antagonists in infected red cells, primary screen, cell-based, P. falciparum Indochina, OD700, 1 h (AID 1154). Conditions: P. falciparum Indochina infected RBC osmotic lysis, higher = more signal, called active from +8 up or from −8 down.
The nature of test [4]: PSAC antagonists in infected red cells, primary screen, cell-based, P. falciparum Indochina, OD700, 2 h (AID 1155).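 Also: lysis reports solute entry through the parasite surface anion channel PSAC; channel blockers reduce lysis of infected cells.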 Conditions: P. falciparum Indochina infected erythrocytes, osmotic lysis OD700; higher = more signal, called active from +8 up or from −8 down.
Test [5] in a line: osmotic lysis modulators in infected erythrocytes, primary screen, PSAC antagonist project, cell-based, P. falciparum Indochina, OD700, 3 h (AID 1156). Conditions: higher = more signal, called active from +8 up or from −8 down.
Test [6] can be described thus: PSAC antagonists in infected red cells, primary screen, cell-based, P. falciparum Indochina, OD700, 18 h (AID 1157). Conditions: P. falciparum Indochina infected erythrocytes, osmotic lysis OD700, 18 h; higher = more signal, called active from +8 up or from −8 down.
Test [7] in a line: modulators of S6 phosphorylation in cells, primary screen, cell-based, A549, cytoblot, luminescence, serum-stimulated (AID 1158).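 Also: serum-stimulated A549 lung adenocarcinoma cells; signal is phosphorylated S6 detected by cytoblot immunostaining with HRP secondary.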 Conditions: A549 phospho-S6 cytoblot, 5 h, higher = more signal.
Test [8] addresses NADPH oxidase 2 (Homo sapiens) (UniProt P04839). Briefly: NOX2-dependent H2O2 signal modulators, primary screen, NOX inhibitor project, cell-based, HEK293-NOX2, PMA-stimulated, Amplex Red fluorescence (AID 1159). Also: test concentration not given here. Conditions: 45 min, higher = more signal, called active from +8 up or from −8 down.
The target of test [9] is NADPH oxidase 4 (Homo sapiens) (UniProt Q9NPH5). Briefly: NOX4-dependent H2O2 signal modulators, primary screen, NOX inhibitor project, cell-based, HEK293-NOX4, tetracycline-induced, Amplex Red fluorescence (AID 1160). Conditions: 45 min, higher = more signal, called active from +8 up or from −8 down.
The target of test [10] is NADPH oxidase 5 (Homo sapiens) (UniProt Q96PH1). Briefly: NOX5-dependent H2O2 signal modulators, primary screen, NOX inhibitor project, cell-based, HEK293-NOX5, Amplex Red fluorescence (AID 1161). Conditions: HEK293-NOX5, ionomycin, 45 min, higher = more signal.
Test [11] in a line: A549 cell viability effects, profiling panel, calcein-AM fluorescence, 48 h, basal (AID 1162). Also: test concentration not given here. Conditions: higher = more signal.
The nature of test [12]: adipocyte viability effects, profiling panel, cell-based, 3T3-L1 adipocytes, calcein-AM fluorescence, 48 h, basal (AID 1163). Also: test concentration not given here. Conditions: 3T3-L1 adipocytes viability, higher = more signal.
A short description of test [13]: HepG2 cell viability effects, profiling panel, calcein-AM fluorescence, 48 h, basal (AID 1164). Also: test concentration not given here. Conditions: higher = more signal.
Test [14] can be described thus: MM1S cell viability effects, profiling panel, calcein-AM fluorescence, 48 h, basal (AID 1165).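 Also: viability of MM1S multiple myeloma cells under basal unstimulated conditions; test concentration not given here.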 Conditions: higher = more signal.
Test [15] can be described thus: basal RPMI8226 viability, no added stimulus, profiling panel, cell-based, calcein-AM fluorescence, 48 h, PK04 Diversity Set (AID 1166).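 Also: cells grown under basal conditions without added stimulus; test concentration not given here.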 Conditions: RPMI8226 myeloma viability, higher = more signal.
A short description of test [16]: basal HepG2 mitochondrial membrane potential changes, profiling panel, cell-based, JC-1 fluorescence, 24 h, 100 nL compound (AID 1167). Also: test concentration not given here. Conditions: higher = more signal.
Test [17] is described as follows: basal 3T3-L1 adipocyte mitochondrial potential changes, profiling panel, cell-based, JC-1 fluorescence, 3T3-L1 adipocytes, 24 h, 100 nL compound (AID 1168). Also: test concentration not given here. Conditions: JC-1 mitochondrial fluorescence, higher = more signal, called active from +8 up or from −8 down.
Test [18] can be described thus: basal RPMI8226 mitochondrial membrane potential changes, profiling panel, cell-based, JC-1 fluorescence, 24 h, 100 nL compound (AID 1169). Also: test concentration not given here. Conditions: RPMI8226 myeloma, JC-1 mitochondrial potential fluorescence, higher = more signal.
The nature of test [19]: basal MM1S mitochondrial membrane potential changes, profiling panel, cell-based, JC-1 fluorescence, 24 h, 100 nL compound (AID 1170). Also: test concentration not given here. Conditions: higher = more signal.
Test [20] is described as follows: A549 lung cancer cell viability effects, profiling panel, resazurin fluorescence, 24 h, PK04 Diversity Set (AID 1171). Also: test concentration not given here. Conditions: higher = more signal, called active from +8 up or from −8 down. On the technique in general: Alamar Blue is a resazurin reagent that responds to reducing activity.

SMILES strings stand for the structures. Calls of active or inactive are those of the source.

NADPH oxidase 2 (Homo sapiens), sequence (P04839 whole entry, looked up): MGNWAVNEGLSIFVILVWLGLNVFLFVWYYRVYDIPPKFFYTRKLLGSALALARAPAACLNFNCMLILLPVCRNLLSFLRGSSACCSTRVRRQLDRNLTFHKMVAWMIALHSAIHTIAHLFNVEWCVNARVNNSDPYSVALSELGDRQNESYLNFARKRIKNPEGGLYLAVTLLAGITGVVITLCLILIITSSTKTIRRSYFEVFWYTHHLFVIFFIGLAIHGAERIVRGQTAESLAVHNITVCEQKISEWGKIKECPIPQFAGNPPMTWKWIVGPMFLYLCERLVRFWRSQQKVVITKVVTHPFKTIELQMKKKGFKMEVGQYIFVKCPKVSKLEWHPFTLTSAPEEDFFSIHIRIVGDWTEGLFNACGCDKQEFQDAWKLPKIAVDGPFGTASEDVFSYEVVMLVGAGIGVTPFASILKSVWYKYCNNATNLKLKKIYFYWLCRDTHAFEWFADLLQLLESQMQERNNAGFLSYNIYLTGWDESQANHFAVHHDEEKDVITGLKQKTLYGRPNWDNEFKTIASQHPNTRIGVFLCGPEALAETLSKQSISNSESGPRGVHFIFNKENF
NADPH oxidase 4 (Homo sapiens), sequence (Q9NPH5 whole entry, looked up): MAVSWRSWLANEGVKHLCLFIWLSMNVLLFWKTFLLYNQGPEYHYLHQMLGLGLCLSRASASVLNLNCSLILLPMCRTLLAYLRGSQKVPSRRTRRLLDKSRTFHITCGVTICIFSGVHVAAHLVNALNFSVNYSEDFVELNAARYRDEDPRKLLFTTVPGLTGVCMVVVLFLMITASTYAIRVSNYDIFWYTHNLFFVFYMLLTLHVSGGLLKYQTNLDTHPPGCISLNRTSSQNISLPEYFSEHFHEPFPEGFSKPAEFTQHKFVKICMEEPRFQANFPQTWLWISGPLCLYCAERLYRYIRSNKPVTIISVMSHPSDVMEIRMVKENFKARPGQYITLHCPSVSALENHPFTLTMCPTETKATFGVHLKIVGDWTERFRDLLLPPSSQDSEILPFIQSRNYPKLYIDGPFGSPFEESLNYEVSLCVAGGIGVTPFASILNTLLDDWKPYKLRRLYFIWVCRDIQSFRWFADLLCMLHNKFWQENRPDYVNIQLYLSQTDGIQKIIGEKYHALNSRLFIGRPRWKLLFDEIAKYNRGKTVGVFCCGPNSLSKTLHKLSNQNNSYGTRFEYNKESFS
NADPH oxidase 5 (Homo sapiens), sequence (Q96PH1 whole entry, looked up): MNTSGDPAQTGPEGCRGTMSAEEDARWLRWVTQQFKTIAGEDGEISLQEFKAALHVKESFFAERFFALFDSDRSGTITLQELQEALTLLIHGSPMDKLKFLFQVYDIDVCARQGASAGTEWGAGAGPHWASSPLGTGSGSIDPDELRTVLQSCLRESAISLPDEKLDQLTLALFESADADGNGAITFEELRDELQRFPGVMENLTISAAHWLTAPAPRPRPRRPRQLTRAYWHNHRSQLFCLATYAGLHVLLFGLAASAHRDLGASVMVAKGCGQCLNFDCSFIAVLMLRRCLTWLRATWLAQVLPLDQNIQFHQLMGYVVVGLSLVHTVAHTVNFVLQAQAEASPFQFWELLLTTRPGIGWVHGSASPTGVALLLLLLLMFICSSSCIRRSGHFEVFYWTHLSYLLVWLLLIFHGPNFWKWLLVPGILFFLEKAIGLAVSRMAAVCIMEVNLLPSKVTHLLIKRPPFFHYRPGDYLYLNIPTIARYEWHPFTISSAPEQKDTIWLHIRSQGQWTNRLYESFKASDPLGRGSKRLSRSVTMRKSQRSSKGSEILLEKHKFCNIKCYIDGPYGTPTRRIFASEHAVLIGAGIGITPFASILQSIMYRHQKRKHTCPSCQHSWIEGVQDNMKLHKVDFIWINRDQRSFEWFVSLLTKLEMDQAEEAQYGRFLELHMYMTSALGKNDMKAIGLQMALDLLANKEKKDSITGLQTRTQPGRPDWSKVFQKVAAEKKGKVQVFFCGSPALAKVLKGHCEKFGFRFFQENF

Turning to `C[N+](C)(C)CCCC[C@@H]1NC(=O)[C@@H]2C[C@H](C(=O)NCc3ccc(F)cc3)[C@H](c3ccc(O)cc3)N2C1=O`, the z-score was -0.7 (inactive) in test [1]; 0.936 (inactive) in [3]; 0.376 (inactive) in test [4]; -1.65 (inactive) in test [5]; 0.104 (inactive) in test [6]; 0.567 in [7]. The z-score in test [8] is 0.274 (inactive); in [9] it was 0.22 (inactive); in [10] it was 1.17; in test [11], 0.993; in test [12] it was -0.335; in [13], 0.698. In addition, the z-score in test [14] was 0.481; in [15] it was -0.114; in [16], 1.62; in test [17] it was -0.41 (inactive); in test [18], -0.0248; in test [19] it was -0.524. Further, the z-score in test [20] was -0.0894 (inactive). The same molecule registered a composite z-score in test [2] of -0.0186.

As to `C=CC[C@@]1(C(=O)OC)N=C(c2ccc(OCCCO)cc2)O[C@@H]1c1ccccc1N=[N+]=[N-]`, the z-score was 0.0465 (inactive) in test [1]; 30.6 (active) in [3]; 27.4 (active) in test [4]; 4.11 (inactive) in test [5]; 5.12 (inactive) in test [6]; 0.581 in test [7]. Further, the z-score is -0.471 (inactive) in test [8]; 1.43 (inactive) in [9]; -0.0237 in test [10]; -1.28 in [11]; 1.02 in [12]; -0.361 in test [13]. Also, the z-score in test [14] was -0.473; in test [15], -3.03; in [16], 1; in [17] it was 0.645 (inactive); in [18], -0.983; in test [19], 0.0955. Moreover, the z-score in [20] was -1 (inactive). The composite z-score in [2] was 0.398.

For the molecule `[N-]=[N+]=NCc1ccccc1[C@@H]1OC(c2ccc(OCCCO)cc2)=N[C@]1(Cc1ccccc1N=[N+]=[N-])C(=O)O`, the z-score was 0.0786 (inactive) in test [1]; 22.9 (active) in test [3]; 6.73 (inactive) in test [4]; 3.2 (inactive) in test [5]; 0.982 (inactive) in [6]; 0.0708 in test [7]. The z-score in test [8] is -1.51 (inactive); in test [9], -0.241 (inactive); in test [10], 0.58; in [11], 0.143; in [12] it was 1.47; in test [13], -0.567. Moreover, the z-score in [14] was -1.82; in test [15], -3.36; in test [16], -1.44; in [17] it was -1.48 (inactive); in test [18], -1.11; in test [19], 1.44. The z-score in test [20] is 0.54 (inactive). The molecule further showed a composite z-score in [2] of 0.865.

For `COc1ccc(C(O)C2C=CC3C(=O)N(C)C(=O)C3N2N(c2ccccc2)c2ccccc2)cc1` (stereo not given), the z-score in test [1] is -1.3 (inactive); in test [3], 2.07 (inactive); in test [4] it was 1.14 (inactive); in test [5], 0.509 (inactive); in test [6], 0.974 (inactive); in test [7] it was -0.478. For the same molecule, the z-score was -0.685 (inactive) in test [8]; -2.05 (inactive) in test [9]; -0.77 in test [10]; -0.738 in [11]; -0.863 in test [12]; 0.132 in test [13]. The z-score is 0.513 in test [14]; -0.556 in test [15]; -0.93 in test [16]; -1.3 (inactive) in [17]; -0.544 in [18]; -0.426 in test [19]. For the same molecule, the z-score in [20] was -0.691 (inactive). In test [2], this molecule yielded a composite z-score of 0.363.

As to `CN(C)CCCC[C@@H]1NC(=O)[C@@H]2C[C@H](C(=O)NCCCCCN)[C@H](c3cccc(OCCO)c3)N2C1=O`, the z-score was 2.96 (inactive) in test [1]; 1.11 (inactive) in [3]; -0.469 (inactive) in test [4]; -1.52 (inactive) in [5]; -2.07 (inactive) in test [6]; 2.77 in test [7]. Besides, the z-score in test [8] was 0.635 (inactive); in test [9] it was 0.585 (inactive); in test [10], 1.57; in test [11] it was 2.2; in [12], 0.494; in test [13], 1.44. The z-score in test [14] is -0.0351; in [15], 0.891; in test [16], 1.63; in [17] it was -1.03 (inactive); in test [18], -0.891; in [19], 0.697. The z-score in [20] is 1.08 (inactive). For the same molecule, in test [2], the composite z-score is 0.25.

Regarding `COC(=O)C(CC#Cc1ccc2c(c1)[C@]1(C(=O)N2)[C@H](C(=O)N2CCc3cc(OC)c(OC)cc3C2)[C@H]2C(=O)O[C@H](c3ccccc3)[C@H](c3ccccc3)N2[C@@H]1c1ccccc1OCCO)C(=O)OC`, the z-score in test [1] is 0.113 (inactive); in test [3] it was 2.85 (inactive); in [4], 1.76 (inactive); in test [5] it was 0.848 (inactive); in [6], 1.08 (inactive); in [7], -0.416. The z-score was 2.02 (inactive) in [8]; 0.405 (inactive) in test [9]; 1.9 in [10]; -0.179 in [11]; -0.665 in test [12]; 0.43 in [13]. Further, the z-score in [14] was -0.151; in test [15], 0.546; in test [16] it was -0.0236; in [17], 0.968 (inactive); in test [18] it was -0.839; in [19] it was -1.42. Further, the z-score in test [20] was -0.694 (inactive). Besides, the composite z-score in test [2] is 0.0429.

Consider `CC(C)C(CO)N1C(=O)[C@@H]2C3C(=O)OCCC/C=C\[C@H]3OC23C=CCN(Cc2ccccc2)C(=O)[C@@H]13` (stereo not given in full), for which the z-score in test [1] is 0.83 (inactive); in test [3] it was 1.12 (inactive); in test [4], 0.405 (inactive); in test [5], 1.12 (inactive); in [6], 0.503 (inactive); in test [7], 0.186. Also, the z-score is 1.25 (inactive) in test [8]; 0.838 (inactive) in test [9]; 2.26 in [10]; 0.214 in test [11]; -0.0826 in test [12]; 0.728 in test [13]. Besides, the z-score is 0.441 in test [14]; -0.0976 in test [15]; 0.161 in test [16]; 0.256 (inactive) in test [17]; -0.687 in test [18]; 0.942 in test [19]. Moreover, the z-score in test [20] was 0.777 (inactive). The molecule also showed a composite z-score in [2] of -0.0035.

`Cc1ccc(S[C@]2(C(=O)NC3CC3)CC(=O)N(C(C)C)[C@@H]2c2ccc(CO)cc2I)cc1`: the z-score is 0.839 (inactive) in test [1]; 5.84 (inactive) in [3]; -0.558 (inactive) in test [4]; 0.927 (inactive) in [5]; -1.31 (inactive) in test [6]; 2.32 in test [7]. In addition, the z-score is 0.828 (inactive) in test [8]; -1.91 (inactive) in test [9]; -2.33 in test [10]; 1.22 in test [11]; 1.07 in [12]; -0.722 in test [13]. Further, the z-score in [14] was -2.31; in test [15], -2.82; in test [16], 2.11; in [17], -0.578 (inactive); in test [18], -0.114; in [19], -2.21. The z-score in test [20] was 0.954 (inactive). The composite z-score in test [2] was -0.703.

As to `CCCCCC1=C2CNC(Cc3ccccc3)(C(=O)OC)C=C2C(C)C1=O` (stereo not given), the z-score is -1.76 (inactive) in test [1]; 2.16 (inactive) in [3]; -0.21 (inactive) in [4]; 1.04 (inactive) in test [5]; 0.422 (inactive) in test [6]; -0.275 in test [7]. Besides, the z-score was -0.733 (inactive) in test [8]; -3.5 (inactive) in [9]; -3 in test [10]; -1.33 in test [11]; 0.598 in test [12]; -1.14 in [13]. Moreover, the z-score in test [14] is -2.69; in test [15] it was -3.65; in test [16], 1.14; in test [17], -1.55 (inactive); in test [18], -0.608; in test [19], -0.32. Also, the z-score in test [20] is -0.605 (inactive). In test [2], this molecule displayed a composite z-score of 0.568.
